GDH-TPI counter: inhibits GDH-TPI coupling enzymes, artifact for Mtb FBA screen; GDH-TPI coupled enzyme counterscreen, NADH absorbance; inhibition, % at 4.8 µM; 1.2% of 360,000 active; in the data active means inhibition above about 30%
RecA intein inh: Mtb RecA intein splicing inhibition. cell-free RecA intein splicing, fluorescence. inhibition, % (concentration not given with the values). 0.75% of 290,000 active; in the data active means inhibition above about 30%
Mtb FBA inh: inhibits M. tuberculosis FBA enzyme; P9WQA3; purified M. tuberculosis FBA, fluorescence read-out; inhibition, % at 1 µM; 2.3% of 360,000 active; in the data active means inhibition above about 27%
Target sequence (P9WQA3 whole entry, looked up): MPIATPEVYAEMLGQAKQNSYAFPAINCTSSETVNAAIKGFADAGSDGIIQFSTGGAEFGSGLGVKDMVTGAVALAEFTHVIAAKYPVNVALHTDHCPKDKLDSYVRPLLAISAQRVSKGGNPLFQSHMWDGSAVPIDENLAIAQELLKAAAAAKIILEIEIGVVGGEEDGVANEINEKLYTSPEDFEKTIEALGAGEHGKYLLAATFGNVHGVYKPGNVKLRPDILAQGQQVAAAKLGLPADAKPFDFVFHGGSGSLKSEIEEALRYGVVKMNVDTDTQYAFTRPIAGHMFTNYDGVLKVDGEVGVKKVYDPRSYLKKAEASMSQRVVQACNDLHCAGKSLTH
BJeLR viability: kills HRASV12-expressing BJeLR cells | BJeLR (HRASV12) viability, CellTiter-Glo ATP luminescence, 48 h | inhibition, % (no concentration beside the values) | 0.17% of 300,000 active | AID 1554; in the data active means inhibition above about 50%
PrPC surface inh: cell surface PrPC inhibition, primary TR-FRET screen; P04156; 0.43% of 370,000 active; TR-FRET read-out; inhibition, % at 13.8 µM; in the data active means inhibition above about 24%
Each line names hits and unclear results; the compound was inactive in the other large screens. Shown are actives, neighbours in structure and some others; about 4.2% of the full set was active somewhere.

O=C(N/N=C(\c1ccccc1)c1cccnc1)c1cccc(F)c1	BJeLR viability 67.2
Nc1nc2ccccc2n1/N=C/c1ccc(Br)cc1	none
Nc1c(C(=O)NCC(O)c2ccccc2)cnn1-c1ccccc1 (stereo not given)	none (no result: GDH-TPI counter, RecA intein inh, Mtb FBA inh, BJeLR viability)
CCOc1ccc(NC(=O)N(c2ccccc2)c2ccccc2)cc1	none (no result: RecA intein inh)
Nc1nonc1-n1nnc(C(=O)N/N=C/c2ccc(Br)cc2)c1CSC1=NCCS1	RecA intein inh 31
CCn1c(O)c(/C=C2\C=NN=C2c2ccc(C)cc2)sc1=S	none
CS(=O)(=O)Nc1ccc(C2=NN(C(=O)CCCC(=O)O)C(c3cccs3)C2)cc1 (stereo not given)	Mtb FBA inh active
O=C(O)c1ccc2cc(-c3ccccc3)[nH]c2c1	Mtb FBA inh active
COc1cccc(C(=O)N[C@H](C(=O)N2CCC[C@H]2C(=O)NCCc2ccccc2Cl)C2CCCCC2)c1	none (no result: GDH-TPI counter, RecA intein inh, Mtb FBA inh, BJeLR viability)
CCC(=O)Nc1ccc2oc(-c3cccnc3)nc2c1	Mtb FBA inh 172
CC(C)(C)C1CCc2sc(C(=O)NNC(=O)CCl)cc2C1 (stereo not given)	RecA intein inh 67
Cc1cccn2c(=O)c3cc(C(=O)NCc4ccc(F)cc4)c(=N)n(CC4CCCO4)c3nc12 (stereo not given)	Mtb FBA inh active
C=CCSc1nc(N)c(C(=O)Nc2ccccc2OC)cc1C(=O)Nc1ccccc1	GDH-TPI counter 37
Cc1cc(N2CCN(C)CC2)nc2ccc(NC(=O)CCC(=O)NCCCOC(C)C)cc12	none
CNc1ncc(C(=O)c2ccc(Cl)c(Cl)c2)s1	GDH-TPI counter 34
Nc1c(N2CCOCC2)cc(Cl)c2nonc12	none
COc1cc2ccc(=O)oc2c(O)c1O	none (no result: RecA intein inh, BJeLR viability)
CCOC(=O)c1cc(C)sc1NC(=O)CSC1=NCCS1	RecA intein inh 32
O=C1NCC2=C1C(c1ccccc1)Nc1ccccc1N2 (stereo not given)	GDH-TPI counter 31.7, RecA intein inh inconclusive
COc1cccc(/C=C2/SC(=O)N(CC(=O)N3CCc4ccccc4C3)C2=O)c1OCC(=O)O	GDH-TPI counter 32
COc1ccc(/C=C/C(=O)Nc2ccccc2C(=O)N2CCCC2)cc1	GDH-TPI counter 36
O=S1(=O)c2ccc(N3CCN(Cc4ccccc4F)CC3)cc2Oc2ccccc2CN1Cc1cn(Cc2ccccc2C(F)(F)F)nn1	none (no result: GDH-TPI counter, RecA intein inh, Mtb FBA inh, BJeLR viability)
CN(Cc1ccccc1F)C(=O)C1CCC(CNS(=O)(=O)c2cccc3cccnc23)CC1 (stereo not given)	none (no result: GDH-TPI counter, RecA intein inh, Mtb FBA inh, BJeLR viability)
CC(=O)Nc1ccc(NC(=O)c2cc([N+](=O)[O-])cc([N+](=O)[O-])c2)cc1	none
Cc1ccccc1-c1nc(NCCN(C)C)nc2ccsc12	none (no result: RecA intein inh, BJeLR viability)
O=C1CCC[C@H]2C[C@H](NCc3ccc(F)cc3F)CC[C@]23CCCN13	none (no result: GDH-TPI counter, RecA intein inh, Mtb FBA inh, BJeLR viability)
CCCCNc1ccc2nsnc2c1[N+](=O)[O-]	none
N=c1nc(-c2ccccc2)ccn1O	GDH-TPI counter 39
CCOc1ccc(C(=O)N/N=C(\c2ccccc2)c2ccccn2)cc1	GDH-TPI counter 32.5
CN1C2CCC1/C(=C/c1ccccn1)C(=O)/C2=C\c1ccccn1	GDH-TPI counter 46 (no result: RecA intein inh, BJeLR viability)
COc1ccccc1/C=C/C=N/NC(=O)CCn1nnc2ccccc21	none
O=S1(=O)N[C@@H](Cc2ccccc2)COc2cc(N3CCCCC3)ccc21	none (no result: GDH-TPI counter, RecA intein inh, Mtb FBA inh, BJeLR viability)
Cc1nc2scc(C)n2c(=O)c1S(=O)(=O)NCc1ccccc1	GDH-TPI counter 37.9
CC(C)C(=O)Nc1ccc2nn(-c3ccc(F)cc3)nc2c1	Mtb FBA inh 91.5 (no result: PrPC surface inh)
COc1cc(/C=N/NC(=O)CC#N)cc(Br)c1O	Mtb FBA inh active
C=CCN(CC=C)S(=O)(=O)c1ccc(NC(=S)NC(=O)/C=C/c2ccccc2)cc1	GDH-TPI counter 31
COc1ccc(C(C(=O)NC2CCCCC2)N(C(=O)c2snc(C(N)=O)c2N)c2ccc(OC)cc2OC)cc1 (stereo not given)	none
CN(C)CCOc1ccc(/C(=C(/CCCl)c2ccccc2)c2ccccc2)cc1	RecA intein inh 33
FC(F)(F)c1cc(CNC2CCC23CCCCC3)ccc1Cl (stereo not given)	none (no result: GDH-TPI counter, RecA intein inh, Mtb FBA inh, BJeLR viability)
COc1cccc2c1C(=O)c1c(O)c3c(c(O)c1C2=O)C[C@@](O)(C(=O)CO)C[C@@H]3O[C@H]1C[C@H](N)[C@H](O)[C@H](C)O1	BJeLR viability 75
COc1cccc(-c2nnc3n2N=C(c2ccc(Cl)cc2)CS3)c1	none (no result: GDH-TPI counter, RecA intein inh, Mtb FBA inh, BJeLR viability)
COc1ccc(-n2c(SC/C=C/c3ccccc3)nnc2-c2cccs2)cc1	none (no result: GDH-TPI counter, RecA intein inh, Mtb FBA inh, BJeLR viability)
COc1ccc(/C=C/C(=O)Nc2ccccc2C(F)(F)F)cc1OC	GDH-TPI counter 31
O=C1CCC[C@H]2C[C@H](NCc3ccc(Cl)cc3)CC[C@]23CCCN13	none (no result: GDH-TPI counter, RecA intein inh, Mtb FBA inh, BJeLR viability)
CC(=O)OCCNc1cc(SC(C)C)c2nonc2c1[N+](=O)[O-]	none (no result: BJeLR viability)
Cc1cccc(NC(=S)N/N=C/c2c[nH]c3ccccc23)c1	GDH-TPI counter 35.7
CN(Cc1ccccc1)C(=O)OCc1cn(Cc2ccc(F)c(F)c2)nn1	none (no result: GDH-TPI counter, RecA intein inh, Mtb FBA inh, BJeLR viability)
COc1ccc(-c2[nH]nc3c2C(c2ccsc2)C(C#N)=C(N)O3)cc1 (stereo not given)	RecA intein inh 71
COc1cc(C=O)ccc1OC(=O)Nc1ccccc1	GDH-TPI counter 52
O=C(Nc1ccc(/C=C/c2nc3ccccc3o2)cc1)c1cccc(C(F)(F)F)c1	GDH-TPI counter 36
COc1cc2c3nnc(-c4ccc(F)cc4)c-3cn(Cc3cccc(F)c3)c2cc1OC	Mtb FBA inh 46 (no result: BJeLR viability, PrPC surface inh)
O=C(CCc1ccccc1)N[C@H]1[C@@H](OC(=O)c2cnccn2)CCC[C@@]12C(=O)N(Cc1ccccc1)c1ccccc12	none (no result: GDH-TPI counter, RecA intein inh, Mtb FBA inh, BJeLR viability)
CC(C)c1ccc(/C=N/NC(=O)c2nnn(-c3nonc3N)c2CSC2=NCCS2)cc1	RecA intein inh 34
CCOC(=O)c1cccc(-c2cc(C(=O)OC)c3n(c2=O)CCC3)c1	none (no result: GDH-TPI counter, RecA intein inh, Mtb FBA inh, BJeLR viability)
CCSc1nc(-c2ccc(OC)cc2)cc(-c2ccccc2)c1C#N	none
COC[C@H]1CCCN1c1cccc2c1S(=O)(=O)N(C1CC1)CCCO2	none (no result: GDH-TPI counter, RecA intein inh, Mtb FBA inh, BJeLR viability)
COc1ccc(S[C@]2(C(=O)N3CCN(c4ncccn4)CC3)CC(=O)N[C@@H]2c2ccc(OC)cc2)cc1	none (no result: GDH-TPI counter, RecA intein inh, Mtb FBA inh, BJeLR viability)
Cc1c(C)c2c(OCC(=O)N[C@@H](C)C(=O)O)cc3c(c2oc1=O)CCC(C)(C)O3	Mtb FBA inh active
C/C(=N\NC(=O)c1ccc(F)cc1)c1ccccn1	BJeLR viability 105.9
CC(=O)N1CCN(CCN=Cc2c(O)n(-c3ccc(C)cc3)c(=S)[nH]c2=O)CC1	GDH-TPI counter 37
C/C(=N\NC(=O)c1ccccc1NC(=O)c1ccc(Cl)cc1)c1ccncc1	BJeLR viability 132
Nc1[nH]c(C(=O)c2ccc(Br)cc2)c(-c2c(F)cccc2F)c1C(=O)NCCc1c[nH]c2ccccc12	none (no result: GDH-TPI counter, RecA intein inh, Mtb FBA inh, BJeLR viability)
CCN(CC)CCCN(Cc1cc2cc3c(cc2[nH]c1=O)OCO3)C(=O)Nc1ccccc1OC	GDH-TPI counter 32
Cc1ccc(-c2cc(C(=O)NCC3CCCO3)c3ccccc3n2)cc1C (stereo not given)	none
COc1cc2c3nnc(-c4ccc(F)cc4)c-3cn(Cc3cccc(C)c3)c2cc1OC	none
Cc1cc(=O)oc2cc(NC(=O)c3ccccc3C(=O)O)ccc12	Mtb FBA inh active
Cc1nc(N)sc1C(=O)N/N=C/c1ccco1	GDH-TPI counter 37.9
COc1cc(C=O)ccc1OS(=O)(=O)c1ccc(NC(C)=O)cc1	none
O=C1C=CC(=O)N1c1ccc(Sc2ccc([N+](=O)[O-])cc2)cc1	BJeLR viability 64 (no result: GDH-TPI counter, Mtb FBA inh, PrPC surface inh)
COC(=O)C1CN(Cc2ccc(F)cc2)CCS(=O)(=O)N1Cc1cn(CCOC(C)=O)nn1 (stereo not given)	none (no result: GDH-TPI counter, RecA intein inh, Mtb FBA inh, BJeLR viability)
COc1ccc(CCNc2oc(COc3ccccc3F)nc2C#N)cc1	none
